This note sets out measurements from PubChem BioAssay (NCI).

Test systems include DU-145 prostate; K-562 leukemia; MALME-3M melanoma; MDA-MB-231 breast; RXF 393 renal; SF-268 CNS; SF-295 CNS; SF-539 CNS; UACC-257 melanoma; M14 melanoma; HCT-15 colon; HT29 colon; SNB-75 CNS; SNB-19 CNS; U251 CNS; PC-3 prostate; SK-MEL-5 melanoma; UACC-62 melanoma; LOX IMVI melanoma; SK-MEL-28 melanoma.
Common to all, as to assay: NCI-60 one-dose screen, 48 h (100 = growth as untreated, 0 = no growth, -100 = all killed)
Details in all cases: 10 µM unless noted

Compounds without any hit were thinned out: in the full panel of roughly 83,000, 20% have a hit.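 The endpoint reported here, percent growth, reads 100 for growth as untreated, 0 for no net growth and -100 for all cells dead.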 Unmarked numbers belong to inactive results. The source made the active and inactive calls. How the source made its calls: active means growth percent below 10; inactive means the rest.

As to `O=C(CSc1nnc2n1S(=O)(=O)c1ccccc1N2c1ccccc1)Nc1nc2ccc(F)cc2s1`, the growth in the assay on DU-145 prostate is 114%; with K-562 leukemia, 98.5%; with MALME-3M melanoma, 87.4%; in the assay on MDA-MB-231 breast it was 98.9%; in the assay on RXF 393 renal it was 87.1%; with SF-268 CNS, 97.2%. Further, the growth in the assay with SF-295 CNS was 91.5%; with SF-539 CNS it was 102%; with UACC-257 melanoma it was 111%; with M14 melanoma, 96.5%; in the assay with HCT-15 colon, 104%; in the assay with HT29 colon, 104%. The growth in the assay on SNB-75 CNS is 85.5%; with SNB-19 CNS, 99.6%; in the assay on U251 CNS, 103%; in the assay on PC-3 prostate, 89.5%; with SK-MEL-5 melanoma it was 87.7%; with UACC-62 melanoma, 81.2%. In addition, the growth was 85.8% in the assay with LOX IMVI melanoma and 117% with SK-MEL-28 melanoma.

As for `CN(C)CCCC1(c2ccc(F)cc2)OCc2cc(-c3cccc4[nH]ccc34)ccc21` (stereo not given), the growth is 18.9% with DU-145 prostate; -4.22% (active) with K-562 leukemia; -91.6% (active) in the assay with MALME-3M melanoma; 40.8% in the assay on MDA-MB-231 breast; 37.6% in the assay on RXF 393 renal; 41% in the assay with SF-268 CNS. Besides, the growth with SF-295 CNS is 20%; in the assay with SF-539 CNS, 14%; in the assay on UACC-257 melanoma it was -5.65% (active); in the assay with M14 melanoma, -68.4% (active); in the assay with HCT-15 colon, 7.57% (active); with HT29 colon, -31.3% (active). The growth was 11.4% in the assay with SNB-75 CNS; 51.9% in the assay with SNB-19 CNS; -24.1% (active) with U251 CNS; 28.6% with PC-3 prostate; -84.1% (active) with SK-MEL-5 melanoma; 37.5% in the assay with UACC-62 melanoma. Further, the growth is -92.1% (active) in the assay with LOX IMVI melanoma and -86% (active) in the assay on SK-MEL-28 melanoma.

On to `CCc1ccc(Oc2cn[nH]c2-c2ccc(OCCc3ccc(F)cc3)cc2O)cc1`, for which the growth is 90.5% in the assay with DU-145 prostate; 100% in the assay on K-562 leukemia; 95.1% in the assay on MALME-3M melanoma; 85% in the assay on MDA-MB-231 breast; 111% in the assay with RXF 393 renal; 88.9% in the assay with SF-268 CNS. The growth in the assay on SF-295 CNS is 99.2%; in the assay with SF-539 CNS it was 106%; in the assay on UACC-257 melanoma, 93.3%; in the assay on M14 melanoma, 83.1%; in the assay on HCT-15 colon, 74.3%; with HT29 colon, 42.4%. The growth was 79% in the assay with SNB-75 CNS; 108% in the assay on SNB-19 CNS; 53.5% in the assay with U251 CNS; 72.2% in the assay on PC-3 prostate; 97.5% with SK-MEL-5 melanoma; 88.6% with UACC-62 melanoma. Moreover, the growth in the assay with LOX IMVI melanoma was 86.8%; with SK-MEL-28 melanoma, 87.3%.

Turning to `CCN(CC)c1nc(SCc2ccccc2Cl)ncc1C`, the growth in the assay on DU-145 prostate is 109%; in the assay on K-562 leukemia, 97.7%; in the assay with MALME-3M melanoma it was 115%; with MDA-MB-231 breast, 80.3%; in the assay on RXF 393 renal, 99.6%; in the assay with SF-268 CNS, 113%. Moreover, the growth was 97.3% in the assay on SF-295 CNS; 129% in the assay on SF-539 CNS; 106% in the assay with UACC-257 melanoma; 114% with M14 melanoma; 96.4% with HCT-15 colon; 107% in the assay with HT29 colon. In addition, the growth was 97.8% with SNB-75 CNS; 96.4% in the assay with SNB-19 CNS; 92.6% in the assay on U251 CNS; 89.9% in the assay on PC-3 prostate; 83.8% in the assay with SK-MEL-5 melanoma; 81.2% in the assay with UACC-62 melanoma. In addition, the growth was 95.9% with LOX IMVI melanoma and 118% in the assay with SK-MEL-28 melanoma.

Regarding `O=[N+]([O-])C1C(c2ccccc2)C12c1ccccc1-c1ccccc12` (stereo not given), the growth in the assay on DU-145 prostate was -36.8% (active); in the assay on K-562 leukemia, -12.5% (active); with MALME-3M melanoma it was 59.4%; with MDA-MB-231 breast, 6.89% (active); in the assay with RXF 393 renal, -21.8% (active); with SF-268 CNS, 29.3%. In addition, the growth in the assay on SF-295 CNS is -23.1% (active); in the assay with SF-539 CNS it was -12.2% (active); in the assay with UACC-257 melanoma it was 40.9%; with M14 melanoma it was -10.2% (active); in the assay on HCT-15 colon, 17.5%; with HT29 colon, -13.4% (active). Moreover, the growth in the assay on SNB-75 CNS is 29%; in the assay with SNB-19 CNS, 43.3%; with U251 CNS, -15.2% (active); in the assay with PC-3 prostate it was 12.2%; in the assay on SK-MEL-5 melanoma it was -16.5% (active); in the assay on UACC-62 melanoma, 17.8%. For the same compound, the growth in the assay with LOX IMVI melanoma was -44.4% (active); in the assay with SK-MEL-28 melanoma it was 49.2%.

As for `CN(CCn1sc(=O)n(Cc2ccccc2)c1=O)Cc1ccc2c(Cl)cc(Cl)c(O)c2n1`, the growth with DU-145 prostate is 51.6%; in the assay with K-562 leukemia, 13.7%; with MALME-3M melanoma it was 63.7%; in the assay with MDA-MB-231 breast, 46.4%; with RXF 393 renal, 53.7%; in the assay on SF-268 CNS, 46.1%. Moreover, the growth is 30.5% with SF-295 CNS; 47.1% with SF-539 CNS; 78.5% in the assay with UACC-257 melanoma; 49.4% in the assay with M14 melanoma; 16.3% in the assay on HCT-15 colon; 39.9% with HT29 colon. Besides, the growth in the assay on SNB-75 CNS was 74.6%; with SNB-19 CNS it was 39.7%; with U251 CNS it was 27%; in the assay on PC-3 prostate, 35.5%; with SK-MEL-5 melanoma, 59.5%; in the assay on UACC-62 melanoma, 29.8%. For the same compound, the growth in the assay on LOX IMVI melanoma is 30.7%; in the assay on SK-MEL-28 melanoma it was 59.8%.

As for `COc1ccc2[nH]cc(C(c3cc(F)cc(F)c3)c3c[nH]c4ccc(OC)cc34)c2c1`, the growth is 95.9% in the assay on DU-145 prostate; 59% with K-562 leukemia; 206% in the assay with MALME-3M melanoma; 78.8% in the assay on MDA-MB-231 breast; 80.5% in the assay on RXF 393 renal; 80% in the assay with SF-268 CNS. Moreover, the growth in the assay with SF-295 CNS is 79.1%; in the assay with SF-539 CNS it was 93.4%; in the assay with UACC-257 melanoma it was 84.3%; in the assay with M14 melanoma, 86.6%; in the assay with HCT-15 colon it was 65.2%; in the assay with HT29 colon, 81.5%. In addition, the growth in the assay with SNB-75 CNS was 85.9%; in the assay with SNB-19 CNS it was 82.9%; in the assay with U251 CNS it was 86.8%; with PC-3 prostate it was 50.2%; in the assay with SK-MEL-5 melanoma, 91.7%; with UACC-62 melanoma, 85.5%. The growth was 67.3% in the assay with LOX IMVI melanoma and 105% with SK-MEL-28 melanoma.
